Source: PubChem BioAssay
Gli-Sufu block: Gli-Sufu pathway antagonism; Sufu-KO-LIGHT fibroblasts, Gli luciferase reporter luminescence; inhibition, % at 5 µM; actives 0.74% (n = 340,000);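 active means inhibition above about 55%, limit read from the data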
Mdm2-MdmX inh: human Mdm2/MdmX binding inhibition; AID 485346; SaOS-2 split-luciferase Mdm2/MdmX complementation, luminescence; inhibition, % at 8 µM; actives 3% (n = 330,000); O15151+Q00987;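 active means inhibition of at least 50% at 8 µM in the primary screen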
Target sequence (O15151 whole entry, looked up): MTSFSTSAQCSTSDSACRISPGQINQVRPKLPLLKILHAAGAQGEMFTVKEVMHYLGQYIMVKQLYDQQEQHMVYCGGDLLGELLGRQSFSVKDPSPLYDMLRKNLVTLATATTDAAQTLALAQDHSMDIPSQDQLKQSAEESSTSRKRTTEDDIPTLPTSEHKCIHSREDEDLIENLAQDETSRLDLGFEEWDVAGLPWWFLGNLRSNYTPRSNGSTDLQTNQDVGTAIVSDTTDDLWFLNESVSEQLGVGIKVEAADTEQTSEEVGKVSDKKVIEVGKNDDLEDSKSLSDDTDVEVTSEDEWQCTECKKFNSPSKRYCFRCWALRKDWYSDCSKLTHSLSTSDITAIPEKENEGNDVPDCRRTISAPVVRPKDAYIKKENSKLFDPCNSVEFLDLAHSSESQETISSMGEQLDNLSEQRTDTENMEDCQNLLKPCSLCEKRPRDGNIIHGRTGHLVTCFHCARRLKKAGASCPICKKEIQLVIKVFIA
Target sequence (Q00987 whole entry, looked up): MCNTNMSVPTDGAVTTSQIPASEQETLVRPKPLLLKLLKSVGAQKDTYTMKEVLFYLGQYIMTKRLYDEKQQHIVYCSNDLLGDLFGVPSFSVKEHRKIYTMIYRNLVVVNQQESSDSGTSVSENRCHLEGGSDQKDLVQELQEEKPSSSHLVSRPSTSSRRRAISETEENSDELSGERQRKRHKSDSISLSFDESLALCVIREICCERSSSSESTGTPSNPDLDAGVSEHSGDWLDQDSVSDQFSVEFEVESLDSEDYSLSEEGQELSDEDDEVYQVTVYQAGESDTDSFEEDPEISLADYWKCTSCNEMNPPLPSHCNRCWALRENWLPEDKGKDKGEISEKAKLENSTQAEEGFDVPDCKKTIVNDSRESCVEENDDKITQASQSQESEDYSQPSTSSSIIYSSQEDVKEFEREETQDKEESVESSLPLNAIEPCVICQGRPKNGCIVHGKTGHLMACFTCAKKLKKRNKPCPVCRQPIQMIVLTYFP
697 NFkB inh: inhibitors of the PMA/ionomycin-induced NF-kB reporter in 697 B cells. inhibition, % at 4 µM. actives 0.33% (n = 330,000). 697 B-cell NF-kB luciferase reporter, 16 h; in the data active means inhibition above about 35%
Jurkat NFkB inh: inhibitors of the PMA/ionomycin-induced NF-kB reporter in Jurkat cells; inhibition, % at 4 µM; actives 0.53% (n = 330,000); PMA/ionomycin-induced NF-kB luciferase reporter, luminescence; in the data active means inhibition above about 50%
Shn3 inh set2: reduces Shn3 3'UTR luciferase signal in osteoblasts; actives 0.52% (n = 360,000); AID 588674; inhibition, % at 12.5 µM; Clone20 osteoblast Shn3 3'UTR firefly luciferase, 24 h;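 active means mean inhibition of at least 75% with every replicate also reaching 75%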
Mdm2 MdmX conf: confirmation of human Mdm2/MdmX interaction inhibitors. inhibition, % at 8 µM. shares compounds with Mdm2-MdmX inh. Mdm2-MdmX binding, luminescent assay. actives 55% (n = 10,000); in the data active means inhibition above about 40%
FLuc counter: full-length luciferase inhibition in Mdm2/MdmX counter-screen; SaOS-2 full-length luciferase counterscreen, luminescence; shares compounds with Mdm2-MdmX inh; inhibition, % at 8 µM; AID 504607; actives 77% (n = 6,200);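 active means mean inhibition at 8 µM reaching about 37%, which flags the compound as non-specific, limit read from the data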;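 further: p53-null SaOS-2 cells with luciferase driven by a doxycycline-inducible promoter; compound on cells about two nights before reading with doxycycline added after day one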
Numbers stand for hits; – = inactive; · = no result shown. A selection: hits, their analogues and other compounds. The true share with any hit is near 3.8%.

SMILES	Gli-Sufu block	Mdm2-MdmX inh	697 NFkB inh	Jurkat NFkB inh	Shn3 inh set2	Mdm2 MdmX conf	others
CCN(C(=O)CSc1nc2n[nH]c(C)c2c(=N)n1-c1ccc(Cl)c(C)c1)c1cccc(C)c1	–	76.1	–	–	–	–
CCN(CC)c1ccc(C=Nc2cccc(S(=O)(=O)N3CCOCC3)c2)c(O)c1	–	–	–	–	–	·
Cc1c(Br)c(C(=O)NNC(=O)c2ccc(C(C)(C)C)cc2)nn1C	–	–	–	–	–	·
COc1ccc(NC(=O)c2cc3nc(-c4ccccc4)cc(-c4ccccc4)n3n2)c(OC)c1	–	64	–	–	–	–
COc1ccc2[nH]c(=O)c(CN(CCO)S(=O)(=O)c3c(C)ccc4nsnc34)cc2c1	–	–	–	–	–	·
Cc1nn(Cc2ccc(Cl)cc2Cl)c(C)c1NC(=O)c1sc2ccccc2c1Cl	–	–	–	–	–	·
C[C@H](CO)N1C[C@H](C)[C@H](CN(C)Cc2ccc(-c3ccccc3)cc2)Oc2ccc(NS(=O)(=O)c3ccccc3)cc2CC1=O	–	85	–	–	–	–
OCCOCCN1CCN(C2=Nc3ccccc3Sc3ccccc32)CC1	–	–	–	–	–	·
C=C(CC1([C@@H](NP(=O)(c2ccccc2)c2ccccc2)[C@H]2C[C@@H]2CCCC)CC1)c1ccccc1	–	59	–	–	–	–
O=C(Nc1ccc(N2CCN(Cc3ccccc3F)CC2)cc1)c1ccccc1[N+](=O)[O-]	–	–	–	–	–	·
CCc1ccc(/C=C2\SC(=S)N(CCC(=O)N3CCN(C)CC3)C2=O)cc1	–	–	–	–	–	·
CC(C)OC(=O)N(C)C[C@H]1OCc2cnnn2CCCC(=O)N([C@H](C)CO)C[C@H]1C	·	·	·	·	–	·
O=C(Nc1ccc2oc(-c3ccccc3)nc2c1)C1CCCO1 (centres undefined)	–	–	–	–	–	·
Cc1ccc2sc(N(CCCN(C)C)C(=O)CCS(=O)(=O)c3ccccc3)nc2c1C	–	60.3	–	–	–	56.7	FLuc counter=–
O=S(=O)(Nc1cccc2cccnc12)c1ccc(S(=O)(=O)N2CCCC2)cc1	–	83	–	–	–	53	FLuc counter=37
O=[N+]([O-])c1ccc(N=NN(CCO)CCO)cc1	–	–	–	–	–	·
COc1ccc(NC(=O)c2cc(C3CCCCN3S(C)(=O)=O)on2)c(C)c1 (centres undefined)	·	·	·	·	–	·
COc1ccccc1NC(=O)/C=C\c1ccco1	–	–	–	–	–	·
CCN1C(=O)[C@H]2[C@@H](c3ccc(-c4ccc(F)cc4)c(OC)c3)N3CCCC[C@@]3(C(=O)OC)[C@H]2C1=O	–	–	–	–	–	·
O=C(Nc1ccccc1)C1=C[C@@H](c2csc3ccccc23)C[C@@H](OCc2ccc(CO)cc2)O1	–	–	–	–	–	·
O=C(CN1C(=O)S/C(=C\c2ccccn2)C1=O)Nc1ccccc1	–	–	–	–	–	·
COc1ccc(Nc2nc(N)nc(CCl)n2)cc1	–	87.0	–	–	–	87.0	FLuc counter=52.1
CCSc1nnc(Cn2c(=O)sc3ccccc32)n1-c1ccccc1C	–	–	–	–	–	·
Cc1cc(N/N=C2\CC(C)CC(C)(C)C2)nc2ccccc12 (centres undefined)	–	–	–	–	–	·
CCc1ccc(N2CC(C(=O)Nc3ccccc3N3CCCC3)CC2=O)cc1 (centres undefined)	·	·	·	·	–	·
SMILES	Gli-Sufu block	Mdm2-MdmX inh	697 NFkB inh	Jurkat NFkB inh	Shn3 inh set2	Mdm2 MdmX conf	others
O=c1/c(=C/c2ccc(O)cc2)sc2nc3cc(Br)cnc3n12	·	58	–	–	·	–	FLuc counter=40
Cc1ccc(C)c(S(=O)(=O)N2CCN(Cc3ccc(O)c4ncccc34)CC2)c1	73.5	78.1	–	–	90.8	71.2	FLuc counter=36.5
CCOC(=O)c1c(-c2ccccc2)oc2ccc(O)c(CN(C)C)c12	–	54.6	–	–	–	–
CSc1cccc(NC(=O)CN2C(=O)c3ccccc3S2(=O)=O)c1	–	53.1	–	–	–	44.3	FLuc counter=77.2
COc1ccc2[nH]c(=O)c3c(c2c1)OC(C)(C)C=C3	–	90.5	–	–	–	75.2	FLuc counter=57.4
CCCn1c(/C=N/Nc2nc3ccccc3[nH]2)nc2ccccc21	–	·	·	·	–	·
CCCCNc1c(-c2ccc(OC)c(SC3CCCCC3)c2)nc2ccc(C)cn12	–	98	–	–	96	46	FLuc counter=–
